Bioassay records (PubChem BioAssay)
AMA1-RON2 inh – AMA1-RON2 (P. falciparum) interaction inhibition. 360,000 tested, 0.2% active. AlphaScreen AMA1-biotinylated RON2 peptide binding. Potency, µM (titrated, usually from 58.2 µM), inactives show at the top dose activity change, negative = inhibition, most hits filed as inhibitors;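 also: potency is read from the fitted curve at half-maximal effect; 0% = vehicle wells and -100% = peptide control; nearly all actives have a fitted effect of over 45% in size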
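AMA1 (3D7) with his tag at 25 nM final met compounds first, then biotinylated RON2 peptide at 25 nM; detection used donor plus acceptor beads, 10 µg/mL apiece, read by AlphaScreen after 30 min at room temperature.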
HCV inh – inhibitors of hepatitis C virus infection; 340,000 tested, 3.4% active; Huh7.5.1 HCVcc-Cre infection, luciferase reporter, 44 h; AID 651820; Potency, µM (highest dose often 41.8 µM), for the others: at the top dose activity change, negative = inhibition, hits mostly inhibitors; also: potency is read from the fitted curve at half-maximal effect; % is scaled to controls: 0 for no effect and ±100 for the full control effect
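A cell-based infection assay in which seeded cells (1,000 per well) receive test compound after 4 h, are inoculated with HCVcc-Cre at approximately 0.5 moi, and are incubated 44 h before luminescence detection.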
Cycloheximide cs – counter-screen hit for Shiga toxin inhibitors, cycloheximide | cell reporter, cycloheximide protein synthesis inhibition counterscreen | max response, % | 300,000 tested, 12% active | AID 2314; in the data active = max response mostly above about 13%, no sharp cut-off; inactive = mostly below about 14%; also: read at 38.3 µM for the half of the compounds with a filed dose; 0% is about no effect
Pf growth 48h – inhibits P. falciparum growth in the first generation, 48 h. P. falciparum luciferase growth in erythrocytes, 48 h. Potency, µM (doses to about 28.7 µM), without a hit: top-dose activity change, negative = inhibition, most hits filed as inhibitors. 310,000 tested, 5.9% active. AID 504832; also: potency is read from the fitted curve at half-maximal effect; % is scaled to controls: 0 for no effect and ±100 for the full control effect
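Read-out is firefly luciferase luminescence from an integrated reporter in P. falciparum, so falling signal marks reduced parasite growth. Infected erythrocytes were at 2% hematocrit and 0.1% parasitemia (final) in Albumax-supplemented RPMI 1640.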
Shiga toxin inh – blocks Shiga toxin action in Vero cells | inhibition, % at 38.7 µM | 290,000 tested, 9.2% active | Vero cells, Shiga toxin protein synthesis inhibition reporter | AID 2315; in the data active = inhibition mostly above about 28%, no sharp cut-off; inactive = mostly below about 43%; also: 0% is about no effect
Pf growth 96h – inhibits malaria parasite growth, 96 h; Potency, µM (titrated, usually from 28.7 µM), without a hit: top-dose activity change, negative = inhibition, usual class: inhibitors; 320,000 tested, 6.9% active; P. falciparum luciferase reporter growth, 96 h; also: potency is read from the fitted curve at half-maximal effect; % is scaled to controls: 0 for no effect and ±100 for the full control effect
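Cell-based qHTS: luciferase-tagged P. falciparum in erythrocytes (2% hematocrit, 0.05% parasitemia final) incubated with compounds for 96 hours, 37 C, 5% CO2; luciferase detection reagent then added and luminescence measured.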
* = called active by the depositor. Sampled rows, rich in hits. Any-hit rate of the full collection: about 21%. Unless noted, calls follow the shape of the dose curve; as a rule, active = well fitted curve in the direction sought with a large enough effect; inconclusive = small, poorly fitted or top-dose-only effect, or another doubt; inactive = no such curve, though single readings can be large; an effect the other way counts as inactive or inconclusive.

Results for COc1ccc(C2=CSC3=NNC4(CCCCC4)NN23)cc1 ?
AMA1-RON2 inh: 33%; HCV inh: -1%; Cycloheximide cs: 35*; Pf growth 48h: inconclusive; Shiga toxin inh: 102*; Pf growth 96h: inconclusive

How did COc1ccc(N=CC2=C(O)c3ccccc3C2=O)cc1 do in these assays?
AMA1-RON2 inh: 16%; HCV inh: 0%; Cycloheximide cs: 24*; Pf growth 48h: 214%; Shiga toxin inh: 107*

Results for O=C(NCC1CCCO1)c1cccc(S(=O)(=O)N(Cc2ccccc2)c2ccccc2)c1 (centres undefined) ?
AMA1-RON2 inh: -11%; HCV inh: -1%; Pf growth 48h: inconclusive; Pf growth 96h: -2%

What do the screens show for `Cc1ccc(NC(=O)c2ccc3c(c2)OCCO3)cc1`?
AMA1-RON2 inh: 11%; HCV inh: -7%; Cycloheximide cs: 0; Pf growth 48h: 234%; Shiga toxin inh: 72; Pf growth 96h: 62%

How did CCc1ccc2[nH]c(=O)c(CN(CCCN3CCOCC3)C(=O)Nc3cccc(Cl)c3)cc2c1 do in these assays?
AMA1-RON2 inh: -3%; HCV inh: 10µM*; Cycloheximide cs: -6; Pf growth 48h: 5.2µM*; Shiga toxin inh: -8

Results for Cc1nc2cc(-c3ccc(Br)cc3)[nH]n2c(=O)c1Cl ?
AMA1-RON2 inh: 1%; HCV inh: 9%; Cycloheximide cs: -4; Pf growth 48h: inconclusive; Shiga toxin inh: -3; Pf growth 96h: 9.3µM*

Results for CCN(CC)C(=O)C1=C(C)N(Cc2ccc(C(C)(C)C)cc2)C(=O)C(CC(=O)NCCCN(C)C)C1 (centres undefined) ?
AMA1-RON2 inh: -4%

How did O=C(Cc1csc(Nc2nc(=S)[nH]c3ccccc23)n1)N1CCN(c2cccc(Cl)c2)CC1 do in these assays?
AMA1-RON2 inh: 81%; HCV inh: 11µM*; Cycloheximide cs: 2; Pf growth 48h: inconclusive; Shiga toxin inh: 14; Pf growth 96h: 19%

How did CCOC(=O)Cn1c(=O)oc2cc(S(=O)(=O)N(C)c3cccc(C)c3)ccc21 do in these assays?
AMA1-RON2 inh: -2%; HCV inh: 2%; Cycloheximide cs: 0; Pf growth 48h: 1%; Shiga toxin inh: -14; Pf growth 96h: -2%

How did O=C(Nc1ccccc1F)C1CCCN1S(=O)(=O)c1ccc(Cl)cc1 (centres undefined) do in these assays?
AMA1-RON2 inh: -8%; HCV inh: inconclusive; Pf growth 48h: inconclusive; Pf growth 96h: -23%

What do the screens show for `Cc1nc2ccccc2nc(C)c1=NOCc1cccc(Cl)c1`?
AMA1-RON2 inh: -8%; HCV inh: 2%; Cycloheximide cs: -2; Pf growth 48h: inconclusive; Shiga toxin inh: 31; Pf growth 96h: inconclusive

What do the screens show for `Cc1ccc(NS(=O)(=O)c2ccc(-c3cnc(C4CC4)o3)cc2)cc1`?
AMA1-RON2 inh: -5%; HCV inh: inconclusive; Cycloheximide cs: 2; Pf growth 48h: 7%; Shiga toxin inh: 8; Pf growth 96h: 12µM*

How did CCOc1ccc(N(C(=O)c2ccccc2Cl)C2=NC(C)(C)CS2)cc1 do in these assays?
AMA1-RON2 inh: -24%; HCV inh: -11%; Cycloheximide cs: 28*; Pf growth 48h: -30%; Shiga toxin inh: 66*; Pf growth 96h: inconclusive

How did CC1(C)Cc2c(c(-c3ccco3)nc3sc4c(NCCO)ncnc4c23)CO1 do in these assays?
AMA1-RON2 inh: -4%; HCV inh: 13µM*; Cycloheximide cs: -5; Pf growth 48h: inconclusive; Shiga toxin inh: 24; Pf growth 96h: inconclusive

How did c1ccc(C2=Nc3cccnc3C(c3ccccc3)=NN2)cc1 do in these assays?
AMA1-RON2 inh: 30%; HCV inh: 16%; Cycloheximide cs: 34*; Pf growth 48h: -3%; Shiga toxin inh: 92*; Pf growth 96h: 9%

How did CC(=O)c1ccc(NC(=O)NC2CCCCCCC2)cc1 do in these assays?
AMA1-RON2 inh: -3%; HCV inh: -4%; Cycloheximide cs: 39*; Pf growth 48h: 35%; Shiga toxin inh: 95*; Pf growth 96h: inconclusive

How did Cc1cc(S(=O)(=O)Nc2ccc(C(=O)NCc3cccnc3)cc2)ccc1F do in these assays?
AMA1-RON2 inh: 12%; HCV inh: 13%; Pf growth 48h: 14%; Pf growth 96h: -21%

How did Cn1c(=O)[nH]c(=O)c2c1nc(N1CCOCC1)n2CCCSc1ncccn1 do in these assays?
AMA1-RON2 inh: 2%; HCV inh: 6%; Cycloheximide cs: 11*; Pf growth 48h: 20%; Shiga toxin inh: -4; Pf growth 96h: -22%

How did Nc1cc(C(F)(F)F)ccc1OCC1CCCO1 (centres undefined) do in these assays?
AMA1-RON2 inh: -7%; HCV inh: 2%; Cycloheximide cs: 26*; Pf growth 48h: 2%; Shiga toxin inh: 21*; Pf growth 96h: -21%

What do the screens show for `Nc1nc2cc(Cl)ccc2cc1C(=O)NCCCc1ccccc1`?
AMA1-RON2 inh: 2%

What do the screens show for `O=C(NCc1ccc(F)cc1)c1[nH]c(C(F)(F)F)nc1-c1ccccc1`?
AMA1-RON2 inh: -11%

Results for Cc1ccc(CN2CCC(CNC(=O)c3ccc(NC(=O)C4=CSCCO4)cc3)CC2)cc1 ?
AMA1-RON2 inh: -4%; HCV inh: 13µM*; Cycloheximide cs: 10; Pf growth 48h: inconclusive; Shiga toxin inh: 22; Pf growth 96h: inconclusive

How did O=C(CSc1ncccn1)Nc1ccc2[nH]c(=O)[nH]c2c1 do in these assays?
AMA1-RON2 inh: -2%; HCV inh: 2%; Pf growth 48h: 11%; Pf growth 96h: 11%

What do the screens show for `CCOc1ccc(CCNC(=O)c2ccc3c(c2)NC(=O)C2CCCN32)cc1OCC` (centres undefined)?
Cycloheximide cs: 0; Pf growth 48h: 5.2µM*; Shiga toxin inh: -4; Pf growth 96h: 9.3µM*

How did Cc1ccc(OCc2nc(-c3ccccc3)no2)c(C)c1 do in these assays?
AMA1-RON2 inh: 107%; HCV inh: -19%; Cycloheximide cs: 36*; Pf growth 48h: 213%; Shiga toxin inh: 98*; Pf growth 96h: 62%

Results for N#C/C(=C\c1c(Oc2ccccc2F)nc2ccccn2c1=O)C(=O)NC1CCS(=O)(=O)C1 (centres undefined) ?
AMA1-RON2 inh: -4%; HCV inh: 10%; Cycloheximide cs: -1; Pf growth 48h: inconclusive; Shiga toxin inh: 3; Pf growth 96h: 9.3µM*

How did CCCCOCCCNC(=O)c1ccc2c(c1)OCO2 do in these assays?
AMA1-RON2 inh: 4%; HCV inh: -8%; Cycloheximide cs: 10; Pf growth 48h: 32%; Shiga toxin inh: 11; Pf growth 96h: 21%

Results for N#CCCn1cc(C(=O)N2CCCCC2)c(-c2cccc([N+](=O)[O-])c2)n1 ?
AMA1-RON2 inh: 9%; HCV inh: -6%; Cycloheximide cs: -4; Pf growth 48h: -4%; Shiga toxin inh: -8; Pf growth 96h: -29%
